# Experimental data from PMC8384837, “Expanding the binding specificity for RNA recognition by a PUF domain”.
# How the values were obtained:
# Test in all cases: yeast three-hybrid, YBZ-1, SC-Leu-His + 0.5 mM 3-AT, 4 days
# Details in all cases: tags: N-Gal4 AD-HA kept; label: inside an RPR1-promoter hybrid RNA with tandem MS2 sites; ssRNA
# PUM1 PUF domain R4-SPI = PUM1 PUF domain R4-SPI (Homo sapiens, UniProt Q14671 828-1176, N971S;H972P;Q975I)
# Procedure, shortened: (§1)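 The interaction score is the logarithmic change in variant frequency from input to selection. It uses log2, with a pseudocount of 1 for absent variants, and frequencies came from PCR-amplified, Illumina-sequenced repeat regions. The libraries were Pumilio-1 PUF domains randomized at the three base-contacting residues per repeat, co-expressed with matching RNA elements in strain YBZ-1 (LexA–MS2 coat fusion, HIS3 reporter). Plating lasted four days on SC-Leu (input) or SC-Leu-His + 0.5 mM 3-AT (selection).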
# PUM1 PUF domain R4-GNG = PUM1 PUF domain R4-GNG (Homo sapiens, UniProt Q14671 828-1176, N971G;H972N;Q975G)
# PUM1 PUF domain R4-GNG, sequence (Q14671 828-1176 N971G/H972N/Q975G): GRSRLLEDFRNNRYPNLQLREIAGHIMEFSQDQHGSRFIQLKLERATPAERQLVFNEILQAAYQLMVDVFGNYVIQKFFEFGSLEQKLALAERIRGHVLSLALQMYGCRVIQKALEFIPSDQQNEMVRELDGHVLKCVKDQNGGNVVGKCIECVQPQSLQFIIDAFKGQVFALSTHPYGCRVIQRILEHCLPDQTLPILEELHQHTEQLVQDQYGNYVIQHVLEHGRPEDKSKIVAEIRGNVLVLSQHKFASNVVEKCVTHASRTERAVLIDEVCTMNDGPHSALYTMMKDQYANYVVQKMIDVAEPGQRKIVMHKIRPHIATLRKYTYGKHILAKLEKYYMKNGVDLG
# Procedure, shortened: as §1
# PUM1 PUF domain R5-KRC = PUM1 PUF domain R5-KRC (Homo sapiens, UniProt Q14671 828-1176, C1007K;Q1011C)
# PUM1 PUF domain R5-KRC, sequence (Q14671 828-1176 C1007K/Q1011C): as the sequence (Q14671 828-1176 N971G/H972N/Q975G) above, with G144N, N145H, G148Q, C180K, Q184C counted along it
# Procedure, shortened: as §1
# PUM1 PUF domain R5-HRS = PUM1 PUF domain R5-HRS (Homo sapiens, UniProt Q14671 828-1176, C1007H;Q1011S)
# PUM1 PUF domain R5-HRS, sequence (Q14671 828-1176 C1007H/Q1011S): as the sequence (Q14671 828-1176 N971G/H972N/Q975G) above, with G144N, N145H, G148Q, C180H, Q184S counted along it
# Procedure, shortened: as §1
# PUM1 PUF domain R4-GMC = PUM1 PUF domain R4-GMC (Homo sapiens, UniProt Q14671 828-1176, N971G;H972M;Q975C)
# Procedure, shortened: as §1
# PUM1 PUF domain R4-WAK = PUM1 PUF domain R4-WAK (Homo sapiens, UniProt Q14671 828-1176, N971W;H972A;Q975K)
# Procedure, shortened: as §1
# PUM1 PUF domain R5-WWW = PUM1 PUF domain R5-WWW (Homo sapiens, UniProt Q14671 828-1176, C1007W;R1008W;Q1011W)
# Procedure, shortened: as §1
# PUM1 PUF domain R5-SVT = PUM1 PUF domain R5-SVT (Homo sapiens, UniProt Q14671 828-1176, C1007S;R1008V;Q1011T)
# Procedure, shortened: as §1
# PUM1 PUF domain R1-KSA = PUM1 PUF domain R1-KSA (Homo sapiens, UniProt Q14671 828-1176, S863K;R864S;Q867A)
# Procedure, shortened: as §1
# PUM1 PUF domain R3-YRQ = PUM1 PUF domain R3-YRQ (Homo sapiens, UniProt Q14671 828-1176, C935Y)
# Procedure, shortened: as §1
# PUM1 PUF domain R3-FCL = PUM1 PUF domain R3-FCL (Homo sapiens, UniProt Q14671 828-1176, C935F;R936C;Q939L)
# Procedure, shortened: as §1
# PUM1 PUF domain R3-LRG = PUM1 PUF domain R3-LRG (Homo sapiens, UniProt Q14671 828-1176, C935L;Q939G)
# Procedure, shortened: as §1
# PUM1 PUF domain R7-LYG = PUM1 PUF domain R7-LYG (Homo sapiens, UniProt Q14671 828-1176, S1079L;N1080Y;E1083G)
# Procedure, shortened: as §1
# PUM1 PUF domain R7-RSS = PUM1 PUF domain R7-RSS (Homo sapiens, UniProt Q14671 828-1176, S1079R;N1080S;E1083S)
# Procedure, shortened: as §1
# PUM1 PUF domain R3-KPS = PUM1 PUF domain R3-KPS (Homo sapiens, UniProt Q14671 828-1176, C935K;R936P;Q939S)
# Procedure, shortened: as §1
# PUM1 PUF domain R6-VYE = biological target: T1, PUM1 PUF domain R6-VYE (Homo sapiens, UniProt Q14671 828-1176, N1043V;Q1047E)
# T1 sequence: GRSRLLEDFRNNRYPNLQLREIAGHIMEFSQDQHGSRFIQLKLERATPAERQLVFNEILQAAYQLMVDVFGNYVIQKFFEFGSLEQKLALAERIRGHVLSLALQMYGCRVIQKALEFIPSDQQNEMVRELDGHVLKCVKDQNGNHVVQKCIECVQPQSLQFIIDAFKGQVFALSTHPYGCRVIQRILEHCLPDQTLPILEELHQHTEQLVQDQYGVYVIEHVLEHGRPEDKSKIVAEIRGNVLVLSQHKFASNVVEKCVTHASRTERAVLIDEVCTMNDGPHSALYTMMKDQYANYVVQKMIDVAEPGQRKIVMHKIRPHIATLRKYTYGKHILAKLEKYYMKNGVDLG
# Procedure, shortened: as §1
# PUM1 PUF domain R8-RHL = PUM1 PUF domain R8-RHL (Homo sapiens, UniProt Q14671 828-1176, N1122R;Y1123H;Q1126L)
# Procedure, shortened: as §1
# PUM1 PUF domain R8-PWL = PUM1 PUF domain R8-PWL (Homo sapiens, UniProt Q14671 828-1176, N1122P;Y1123W;Q1126L)
# Procedure, shortened: as §1
# PUM1 PUF domain R3-DHR = PUM1 PUF domain R3-DHR (Homo sapiens, UniProt Q14671 828-1176, C935D;R936H;Q939R)
# Procedure, shortened: as §1
# PUM1 PUF domain R3-SRH = PUM1 PUF domain R3-SRH (Homo sapiens, UniProt Q14671 828-1176, C935S;Q939H)
# Procedure, shortened: as §1
sequence,measurement,setting,value
GGCUAGAACUAGUGGAUCCCCCGGCGCCCGGCGGCUCGAGCCCGGGUAAGUGUACAUAGUCUGCAUGCCGCCGGGCGCCAUGCCUGCAGGUCGACUCUAGAAAACAUG,binding signal,PUM1 PUF domain R4-SPI,0.54 log2 enrichment (interaction score)
same,binding signal,PUM1 PUF domain R4-GNG,2.39 log2 enrichment (interaction score)
GGCUAGAACUAGUGGAUCCCCCGGCGCCCGGCGGCUCGAGCCCGGGUAAGUGUCAAUAGUCUGCAUGCCGCCGGGCGCCAUGCCUGCAGGUCGACUCUAGAAAACAUG,binding signal,PUM1 PUF domain R5-KRC,3.63 log2 enrichment (interaction score)
same,binding signal,PUM1 PUF domain R5-HRS,2.88 log2 enrichment (interaction score)
GGCUAGAACUAGUGGAUCCCCCGGCGCCCGGCGGCUCGAGCCCGGGUAAGUGUAUAUAGUCUGCAUGCCGCCGGGCGCCAUGCCUGCAGGUCGACUCUAGAAAACAUG,binding signal,PUM1 PUF domain R4-GMC,3.12 log2 enrichment (interaction score)
same,binding signal,PUM1 PUF domain R4-SPI,2.21 log2 enrichment (interaction score)
same,binding signal,PUM1 PUF domain R4-GNG,3.28 log2 enrichment (interaction score)
same,binding signal,PUM1 PUF domain R4-WAK,2.71 log2 enrichment (interaction score)
GGCUAGAACUAGUGGAUCCCCCGGCGCCCGGCGGCUCGAGCCCGGGUAAGUGUGAAUAGUCUGCAUGCCGCCGGGCGCCAUGCCUGCAGGUCGACUCUAGAAAACAUG,binding signal,PUM1 PUF domain R5-WWW,3.25 log2 enrichment (interaction score)
same,binding signal,PUM1 PUF domain R5-KRC,1.03 log2 enrichment (interaction score)
same,binding signal,PUM1 PUF domain R5-SVT,3.92 log2 enrichment (interaction score)
same,binding signal,PUM1 PUF domain R5-HRS,0.46 log2 enrichment (interaction score)
GGCUAGAACUAGUGGAUCCCCCGGCGCCCGGCGGCUCGAGCCCGGGUAAGUGUUAAUAGUCUGCAUGCCGCCGGGCGCCAUGCCUGCAGGUCGACUCUAGAAAACAUG,binding signal,PUM1 PUF domain R5-KRC,3.89 log2 enrichment (interaction score)
same,binding signal,PUM1 PUF domain R5-HRS,4.01 log2 enrichment (interaction score)
GGCUAGAACUAGUGGAUCCCCCGGCGCCCGGCGGCUCGAGCCCGGGUAAGUGUAAAUCGUCUGCAUGCCGCCGGGCGCCAUGCCUGCAGGUCGACUCUAGAAAACAUG,binding signal,PUM1 PUF domain R1-KSA,3.27 log2 enrichment (interaction score)
GGCUAGAACUAGUGGAUCCCCCGGCGCCCGGCGGCUCGAGCCCGGGUAAGUGUAAGUAGUCUGCAUGCCGCCGGGCGCCAUGCCUGCAGGUCGACUCUAGAAAACAUG,binding signal,PUM1 PUF domain R3-YRQ,3.31 log2 enrichment (interaction score)
same,binding signal,PUM1 PUF domain R3-FCL,4.28 log2 enrichment (interaction score)
same,binding signal,PUM1 PUF domain R3-LRG,3.85 log2 enrichment (interaction score)
GGCUAGAACUAGUGGAUCCCCCGGCGCCCGGCGGCUCGAGCCCGGGUAAGUCUAAAUAGUCUGCAUGCCGCCGGGCGCCAUGCCUGCAGGUCGACUCUAGAAAACAUG,binding signal,PUM1 PUF domain R7-LYG,2.93 log2 enrichment (interaction score)
same,binding signal,PUM1 PUF domain R7-RSS,1.34 log2 enrichment (interaction score)
GGCUAGAACUAGUGGAUCCCCCGGCGCCCGGCGGCUCGAGCCCGGGUAAGUGUAAUUAGUCUGCAUGCCGCCGGGCGCCAUGCCUGCAGGUCGACUCUAGAAAACAUG,binding signal,PUM1 PUF domain R3-KPS,3.86 log2 enrichment (interaction score)
same,binding signal,PUM1 PUF domain R3-LRG,0.54 log2 enrichment (interaction score)
GGCUAGAACUAGUGGAUCCCCCGGCGCCCGGCGGCUCGAGCCCGGGUAAGUGGAAAUAGUCUGCAUGCCGCCGGGCGCCAUGCCUGCAGGUCGACUCUAGAAAACAUG,binding signal,PUM1 PUF domain R6-VYE,2.43 log2 enrichment (interaction score)
GGCUAGAACUAGUGGAUCCCCCGGCGCCCGGCGGCUCGAGCCCGGGUAAGUGAAAAUAGUCUGCAUGCCGCCGGGCGCCAUGCCUGCAGGUCGACUCUAGAAAACAUG,binding signal,PUM1 PUF domain R6-VYE,7.22 log2 enrichment (interaction score)
GGCUAGAACUAGUGGAUCCCCCGGCGCCCGGCGGCUCGAGCCCGGGUAAGCGUAAAUAGUCUGCAUGCCGCCGGGCGCCAUGCCUGCAGGUCGACUCUAGAAAACAUG,binding signal,PUM1 PUF domain R8-RHL,5.48 log2 enrichment (interaction score)
same,binding signal,PUM1 PUF domain R8-PWL,3.61 log2 enrichment (interaction score)
GGCUAGAACUAGUGGAUCCCCCGGCGCCCGGCGGCUCGAGCCCGGGUAAGUGUAAAUAGUCUGCAUGCCGCCGGGCGCCAUGCCUGCAGGUCGACUCUAGAAAACAUG,binding signal,PUM1 PUF domain R8-RHL,3.23 log2 enrichment (interaction score)
same,binding signal,PUM1 PUF domain R8-PWL,2.93 log2 enrichment (interaction score)
same,binding signal,PUM1 PUF domain R5-KRC,2.12 log2 enrichment (interaction score)
same,binding signal,PUM1 PUF domain R4-GNG,1.49 log2 enrichment (interaction score)
same,binding signal,PUM1 PUF domain R3-DHR,3.23 log2 enrichment (interaction score)
same,binding signal,PUM1 PUF domain R3-SRH,4.37 log2 enrichment (interaction score)
GGCUAGAACUAGUGGAUCCCCCGGCGCCCGGCGGCUCGAGCCCGGGUAAGUUUAAAUAGUCUGCAUGCCGCCGGGCGCCAUGCCUGCAGGUCGACUCUAGAAAACAUG,binding signal,PUM1 PUF domain R7-RSS,2.76 log2 enrichment (interaction score)
